Inconclusive results are not listed. Entries that show only a call come without a potency. Unmarked numbers belong to inactive results. Activity calls are given as the source filed them. The call rests on the fitted dose curve; in most records, active means well fitted curve in the direction sought with a large enough effect; inconclusive means small, poorly fitted or top-dose-only effect, or another doubt; inactive means no such curve, though single readings can be large; an effect the other way counts as inactive or inconclusive.
Columns and labels:
C33A = experiment: Primary qHTS to identify gynecologic anti-cancer compounds using libraries of approved drugs and bioactive compounds (AID 1345084); settings: Gynecologic cancer cell panel viability, ATPlite luminescence, 48 h; series mostly up to 57.5 µM; further: nearly all actives have a fitted effect of over 55% in size
Procedure, shortened: (§1)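 Cytotoxicity screen measuring ATP content by luciferase luminescence. Each compound is applied at five concentrations for 48 h at 37 C with 5% CO2.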

CASKI = experiment: as above; settings: Gynecologic cancer cell panel viability, ATPlite luminescence, 48 h; series mostly up to 57.5 µM
Procedure, shortened: as §1

Es-2 = experiment: as above; settings: Gynecologic cancer cell panel viability, ATPlite luminescence, 48 h; series mostly up to 57.5 µM
Procedure, shortened: as §1

HeLa = experiment: as above; settings: Gynecologic cancer cell panel viability, ATPlite luminescence, 48 h; series mostly up to 57.5 µM
Procedure, shortened: as §1

Hek293T = experiment: as above; settings: Gynecologic cancer cell panel viability, ATPlite luminescence, 48 h, control line for the selectivity index; series mostly up to 57.5 µM
Procedure, shortened: as §1

JEG-3 = experiment: as above; settings: Gynecologic cancer cell panel viability, ATPlite luminescence, 48 h; series mostly up to 57.5 µM
Procedure, shortened: as §1

OV90 = experiment: as above; settings: Gynecologic cancer cell panel viability, ATPlite luminescence, 48 h; series mostly up to 57.5 µM
Procedure, shortened: as §1

PA-1 = experiment: as above; settings: Gynecologic cancer cell panel viability, ATPlite luminescence, 48 h; series mostly up to 57.5 µM
Procedure, shortened: as §1

SKOV3 = experiment: as above; settings: Gynecologic cancer cell panel viability, ATPlite luminescence, 48 h; series mostly up to 57.5 µM
Procedure, shortened: as §1

Tov-21-G = experiment: as above; settings: Gynecologic cancer cell panel viability, ATPlite luminescence, 48 h; series mostly up to 57.5 µM
Procedure, shortened: as §1

Tov112D = experiment: as above; settings: Gynecologic cancer cell panel viability, ATPlite luminescence, 48 h; series mostly up to 57.5 µM
Procedure, shortened: as §1

MCC-26 = experiment: qHTS assay to identify novel small-molecules to repurpose for Merkel cell carcinoma treatment (AID 1296009); settings: MCC and control cell lines, CellTiter-Glo viability, 72 h; series mostly up to 46 µM; further: nearly all actives have a fitted effect of over 60% in size
Procedure, shortened: (§2)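 Viability readout: ATP luminescence (CellTiter-Glo) after 72 hr drug exposure at 37 degree celsius. Dose-response format was 8 points for NPC and 11 points for MIPE; data normalized to in-plate controls.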

MKL-2 = experiment: as above; settings: MCC and control cell lines, CellTiter-Glo viability, 72 h; series mostly up to 46 µM
Procedure, shortened: as §2

WaGa = experiment: as above; settings: MCC and control cell lines, CellTiter-Glo viability, 72 h; series mostly up to 46 µM
Procedure, shortened: as §2

UISO = experiment: as above; settings: MCC and control cell lines, CellTiter-Glo viability, 72 h; series mostly up to 46 µM
Procedure, shortened: as §2

MKL-1 = experiment: as above; settings: MCC and control cell lines, CellTiter-Glo viability, 72 h; series mostly up to 46 µM
Procedure, shortened: as §2

NIH3T3 = experiment: as above; settings: MCC and control cell lines, CellTiter-Glo viability, 72 h; series mostly up to 44.8 µM
Procedure, shortened: as §2

[1] = Drug repurposing screens with cells derived from glioblastoma tumor samples (AID 1345199); settings: GBM patient neurospheres viability, ATP luminescence, 48 h; for activity, negative = cell killing: at 45.9 µM (top of the series); on all read-outs here: nearly all actives have a fitted effect of over 40% in size
Procedure, shortened: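 Primary testing used CD133+ neurospheres from four GBM patients, seven concentrations, 48 h exposure and ATP-based viability; confirmation added three slower-growing patient lines.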
Potency means the concentration at half of the fitted maximal effect.

## CNC(=O)c1c(-c2ccc(F)cc2)oc2cc(N(CCO)S(C)(=O)=O)c(C3CC3)cc12
C33A
  Potency: inactive
CASKI
  Potency: inactive
Es-2
  Potency: inactive
HeLa
  Potency: inactive
Hek293T
  Potency: inactive
JEG-3
  Potency: inactive
OV90
  Potency: inactive
PA-1
  Potency: inactive
SKOV3
  Potency: inactive
Tov-21-G
  Potency: inactive
Tov112D
  Potency: inactive

## CCC(C)SSc1ncc[nH]1 (stereo not drawn)
MCC-26
  Potency: inactive
MKL-2
  Potency: 16.6 µM (active)
WaGa
  Potency: 23.5 µM (active)

## CC(C)n1c(C=C[C@H](O)C[C@H](O)CC(=O)O)c(-c2ccc(F)cc2)c2ccccc21
MCC-26
  Potency: 20.9 µM (active)
MKL-2
  Potency: 7.43 µM (active)
UISO
  Potency: 10.5 µM (active)
WaGa
  Potency: 18.7 µM (active)

## NC(=O)c1noc([C@H](CCCC2CCCCC2)CC(=O)NO)n1
MCC-26
  Potency: inactive
MKL-1
  Potency: 16.6 µM (active)
UISO
  Potency: 14.8 µM (active)
C33A
  Potency: inactive
CASKI
  Potency: inactive
Es-2
  Potency: inactive
HeLa
  Potency: inactive
Hek293T
  Potency: inactive
JEG-3
  Potency: inactive
OV90
  Potency: inactive
Tov-21-G
  Potency: inactive
Tov112D
  Potency: inactive

## COc1cc2c(cc1Cc1cccc(Cl)c1F)c(=O)c(C(=O)O)cn2[C@H](CO)C(C)C
MCC-26
  Potency: inactive
MKL-2
  Potency: 18.7 µM (active)

## COc1c(C)c2c(c(O)c1CC=C(C)CCC(=O)O)C(=O)OC2
MKL-1
  Potency: 4.69 µM (active)
MKL-2
  Potency: 2.09 µM (active)
UISO
  Potency: 9.35 µM (active)
WaGa
  Potency: 3.32 µM (active)

## Cc1cccc2c1CC[C@H](CN1CCC(c3c(Cl)cccc3Cl)CC1)C[C@@H]2O
MCC-26
  Potency: inactive
MKL-1
  Potency: inactive
MKL-2
  Potency: inactive
WaGa
  Potency: inactive
C33A
  Potency: inactive
CASKI
  Potency: inactive
Es-2
  Potency: inactive
OV90
  Potency: inactive
PA-1
  Potency: 11.2 µM (active)
Tov-21-G
  Potency: inactive
Tov112D
  Potency: inactive

## C[C@@]1(C(=O)Nc2ccc(F)nc2)CCCN1c1nc(Nc2cc(C3CC3)[nH]n2)c2cccn2n1
MCC-26
  Potency: 16.6 µM (active)
NIH3T3
  Potency: 4.61 µM (active)
UISO
  Potency: 0.0833 µM (active)
WaGa
  Potency: 3.32 µM (active)
C33A
  Potency: inactive
CASKI
  Potency: 14.1 µM (active)
Es-2
  Potency: inactive
HeLa
  Potency: 3.98 µM (active)
JEG-3
  Potency: inactive
PA-1
  Potency: 5.01 µM (active)
Tov-21-G
  Potency: 12.6 µM (active)
Tov112D
  Potency: inactive

## O=C(NC[C@H](O)CO)c1ccncc1Nc1ccc(I)cc1F
MCC-26
  Potency: inactive
MKL-2
  Potency: 6.62 µM (active)
UISO
  Potency: inactive
WaGa
  Potency: inactive

## C[C@@H](N)c1ccc(C(=O)Nc2ccnc3[nH]ccc23)cc1
MCC-26
  Potency: inactive
MKL-1
  Potency: inactive
MKL-2
  Potency: inactive
HeLa
  Potency: 17.8 µM (active)
JEG-3
  Potency: inactive
OV90
  Potency: inactive
Tov-21-G
  Potency: 31.6 µM (active)
Tov112D
  Potency: 25.1 µM (active)

## Nc1ccc(-c2ccc3ncc4ccc(=O)n(-c5cccc(C(F)(F)F)c5)c4c3c2)cn1
MKL-1
  Potency: 0.148 µM (active)
MKL-2
  Potency: 0.132 µM (active)
UISO
  Potency: 0.0332 µM (active)
WaGa
  Potency: 0.372 µM (active)
CASKI
  Potency: 1 µM (active)
Es-2
  Potency: 0.316 µM (active)
HeLa
  Potency: 2.51 µM (active)
Hek293T
  Potency: 0.316 µM (active)
JEG-3
  Potency: 8.91 µM (active)
Tov-21-G
  Potency: 17.8 µM (active)

## Cc1cccc(-c2[nH]c(C(C)(C)C)nc2-c2ccc3c(c2)OCO3)n1
MKL-1
  Potency: 3.72 µM (active)
MKL-2
  Potency: 0.743 µM (active)
UISO
  Potency: 1.32 µM (active)
WaGa
  Potency: 2.64 µM (active)

## CC(C)CNc1ccnc(NCc2csc(-c3ccccc3)n2)n1
MCC-26
  Potency: inactive
MKL-2
  Potency: 16.6 µM (active)
UISO
  Potency: 13.2 µM (active)
Es-2
  Potency: 22.4 µM (active)
HeLa
  Potency: inactive
JEG-3
  Potency: inactive
PA-1
  Potency: 12.6 µM (active)
SKOV3
  Potency: 11.2 µM (active)

## O=C(CCCN1CCN(c2ccc(F)cc2)CC1)NC1c2ccccc2CSc2ccccc21 (stereo not drawn)
MCC-26
  Potency: inactive
C33A
  Potency: inactive
CASKI
  Potency: inactive
Es-2
  Potency: inactive
HeLa
  Potency: inactive
Hek293T
  Potency: inactive
JEG-3
  Potency: inactive
PA-1
  Potency: inactive
SKOV3
  Potency: inactive
Tov-21-G
  Potency: inactive
Tov112D
  Potency: inactive
[1]; tumour line B
  activity, negative = cell killing: -21%
[1]; tumour line D
  activity, negative = cell killing: -27.4%
[1]; tumour line A
  Potency: 3.98 µM (active)

## O=C1NC(=O)C(c2cnc3ccccn23)=C1c1cn2c3c(cccc13)CN(C(=O)N1CCOCC1)CC2
MKL-1
  Potency: inactive
MKL-2
  Potency: inactive
C33A
  Potency: inactive
CASKI
  Potency: 3.16 µM (active)
Es-2
  Potency: inactive
HeLa
  Potency: inactive
Hek293T
  Potency: inactive
JEG-3
  Potency: inactive
PA-1
  Potency: inactive
SKOV3
  Potency: 1.41 µM (active)
Tov112D
  Potency: inactive
